Assay outcomes: PubChem BioAssay, National Center for Advancing Translational Sciences (NCATS)
GALK inhibitor = qHTS Assay for Inhibitors of Human Galactokinase (GALK): NCGC Sytravon Library Screen | 44,000 tested, under 10 active | P51570 | recombinant GALK, Kinase-Glo ATP luminescence, 1 h | Potency, µM (top dose mostly 57.5 µM), without a hit: top-dose activity, negative = inhibition, actives largely listed as inhibitors | AID 1347072, 2019;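 further: plate controls were full GALK reaction for no effect and reaction lacking GALK for full effect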
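Luminescent ATP-depletion readout (Kinase-Glo Plus) after 1 h room-temperature incubation of human GALK (5 nM) with galactose 100 µM and ATP 35 µM, pH 8.0 HEPES/Mg2+ buffer; compounds tested in qHTS format.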
HTT-AS act = Primary qHTS for Identification of Small Molecule Activators of Huntingtin-Antisense Promoter Activity. HEK293 HTT-AS promoter firefly luciferase reporter, 24 h; response scale: percent change from vehicle, -100% = no light. Potency, µM (series often up to 57.5 µM), inactives show at the top dose activity change, positive = activation, most hits filed as activators. 48,000 compounds, 0.24% hits. AID 1508624, 2021; further: potency means the concentration at half of the fitted maximal effect; nearly all actives have a fitted effect of over 55% in size
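Luminescence was read after Dual-Glo reagent and a 10 min room-temperature incubation. Values were normalized to vehicle (0% activity) and zero RLU (-100% activity). Reporter HEK293 cells had been exposed to compounds (up to 57.5 uM final) for 24 h.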
FH mod = Identification of activators of human fumarate hydratase by quantitative high-throughput screening | 54,000 compounds, 0.22% hits | FH coupled MDH/diaphorase resazurin fluorescence, 15 min | Potency, µM (highest dose often 79.9 µM), for the others: top-dose activity change, negative = inhibition, most hits filed as inhibitors; further: potency means the concentration at half of the fitted maximal effect; on the % scale 0 is the no-effect control and ±100 the full control effect; the screen sought activators but most active calls are inhibition curves; nearly all actives have a fitted effect of over 45% in size
Target sequence (P07954 whole entry, looked up): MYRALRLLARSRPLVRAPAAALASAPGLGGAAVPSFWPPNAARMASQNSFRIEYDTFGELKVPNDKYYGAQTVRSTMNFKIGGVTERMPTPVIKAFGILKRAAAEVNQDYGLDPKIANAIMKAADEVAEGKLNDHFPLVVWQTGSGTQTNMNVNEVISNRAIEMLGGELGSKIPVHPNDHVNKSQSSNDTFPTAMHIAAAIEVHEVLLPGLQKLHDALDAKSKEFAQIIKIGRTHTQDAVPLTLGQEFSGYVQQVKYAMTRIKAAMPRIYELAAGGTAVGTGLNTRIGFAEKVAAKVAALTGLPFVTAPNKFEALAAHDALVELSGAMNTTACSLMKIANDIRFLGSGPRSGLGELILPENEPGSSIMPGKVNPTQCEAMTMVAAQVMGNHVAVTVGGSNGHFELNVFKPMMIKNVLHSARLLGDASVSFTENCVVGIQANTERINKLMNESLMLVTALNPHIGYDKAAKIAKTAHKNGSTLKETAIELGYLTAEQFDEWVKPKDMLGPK
HTT prom inh = Primary qHTS for Identification of Small Molecule Inhibitors of Huntingtin Promoter Activity; HEK293 HTT promoter firefly luciferase reporter, 24 h; Potency, µM (series often up to 57.5 µM), without a hit: top-dose activity change, negative = inhibition, actives largely listed as inhibitors; 48,000 compounds, 0.93% hits; further: potency means the concentration at half of the fitted maximal effect; nearly all actives have a fitted effect of over 50% in size
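HEK293 Fluc reporter, 2,500 cells/well, 24 h pre-culture; cpds up to 57.5 uM final, 24 h 37 degrees C; Dual-Glo, 10 min RT; normalized vehicle = 0%, zero RLU = -100%.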
NTMT1 inhibitor = Primary qHTS for Inhibitors of N-terminal methyltransferase 1 (NTMT1): MTaseGlo Assay. NTMT1 MTase-Glo SAH luminescence, purified enzyme. AID 1645870, 2021. Potency, µM (doses to about 114 µM), inactives show at the highest dose activity change, negative = inhibition, hits mostly inhibitors. 59,000 compounds, 2.5% hits;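 further: potency means the concentration at half of the fitted maximal effect; plate controls were DMSO vehicle for no effect and no enzyme for full effect; nearly all actives have a fitted effect of over 65% in size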
Sfp PPTase inh = qHTS Assay for Inhibitos of Bacillus subtilis Sfp phosphopantetheinyl transferase (PPTase): Chemistry Optimization Followup; purified Sfp PPTase enzyme activity, qHTS; 230 compounds, 78% hits; Potency, µM (doses to about 114 µM), inactives show at the highest dose activity change, negative = inhibition, actives largely listed as inhibitors; shares compounds with NTMT1 inhibitor
HM489 growth = qHTS for Inhibitos of Bacillus subtilis Sfp phosphopantetheinyl transferase (PPTase): Chemistry Optimization Followup in B. Subtilis HM489; B. subtilis HM489 (acpS-) growth, BacTiter-Glo, 5 h; 220 compounds, 50% hits; shares compounds with NTMT1 inhibitor; AID 540353, 2011; Potency, µM (doses to about 114 µM), for the others: top-dose activity change, negative = inhibition, actives largely listed as inhibitors
Sfp PPTase gel = Gel-Based Assay for Inhibitos of Bacillus subtilis Sfp phosphopantetheinyl transferase (PPTase): Chemistry Optimization Followup | shares compounds with NTMT1 inhibitor | purified Sfp PPTase, gel-based product detection | Potency, µM (series often up to 250 µM), for inactives: at the top dose activity change, negative = inhibition, hits mostly inhibitors | 220 compounds, 54% hits
Sfp gel = qHTS Assay for Inhibitors of Bacillus subtilis Sfp phosphopantetheinyl transferase (PPTase): Gel Based Assay. shares compounds with NTMT1 inhibitor. purified Sfp PPTase, gel-based product detection. Potency, µM (top dose mostly 250 µM), for inactives: at the highest dose activity change, negative = inhibition, usual class: inhibitors. 45 compounds, 90% hits
Sfp SAR2 = qHTS Assay for Inhibitors of Bacillus subtilis Sfp phosphopantetheinyl transferase (PPTase): SAR Round 2. shares compounds with NTMT1 inhibitor. purified Sfp enzyme, PPTase activity, qHTS. Potency, µM (series often up to 57.1 µM), for the others: top-dose activity change, negative = inhibition, actives largely listed as inhibitors. 230 compounds, 87% hits. AID 602370, 2012
hGST ctr = qHTS Assay for Inhibitors of Bacillus subtilis Sfp phosphopantetheinyl transferase (PPTase): SAR in hGST A1-1; shares compounds with NTMT1 inhibitor; hGST A1-1 enzyme activity counter-screen, qHTS; Potency, µM (highest dose often 114 µM), inactives show at the highest dose activity change, negative = inhibition, hits mostly inhibitors; 55 tested, under 10 active
HSD17B4 inh = Extended Characterization of HPGD Inhibitors: Counterscreen Against HSD17b4 | Potency, µM (top dose mostly 57.1 µM), for inactives: at the top dose activity change, negative = inhibition, hits mostly inhibitors | shares compounds with NTMT1 inhibitor | 230 compounds, 10% hits | purified HSD17B4, estradiol/NAD+, NADH fluorescence
ALDH1A1 counter = Extended Characterization of HPGD Inhibitors: Counterscreen Against ALDH1A1. shares compounds with NTMT1 inhibitor. recombinant ALDH1A1, NADH fluorescence, propionaldehyde/NAD+. Potency, µM (doses to about 57.1 µM), for inactives: top-dose activity change, negative = inhibition, most hits filed as inhibitors. 230 compounds, 93% hits. AID 743195, 2013
Numbers without * were called inactive; ? = inconclusive; . = not tested or not shown; [ ] = dose if it differs, or a comment. Shown are actives, neighbours in structure and some others; about 2.5% of the full set was active somewhere. The call rests on the fitted dose curve; in most records, active means well fitted curve in the direction sought with a large enough effect; inconclusive means small, poorly fitted or top-dose-only effect, or another doubt; inactive means no such curve, though single readings can be large; an effect the other way counts as inactive or inconclusive.

SMILES	GALK inhibitor	HTT-AS act	FH mod	HTT prom inh	NTMT1 inhibitor	Sfp PPTase inh	HM489 growth	Sfp PPTase gel	Sfp SAR2	HSD17B4 inh	ALDH1A1 counter	others
Cc1cnc(-c2ccccc2C(C)C)nc1NCc1ccc(C(N)=O)cc1	.	.	.	.	10%	.	.	.	.	.	.
O=C1CCCC2=C1C(c1ccccc1)N=C(Nc1nc3ccccc3o1)N2 (stereo unspecified)	.	.	.	.	16%	.	.	.	.	.	.
Cc1cc(C)nc(NC(=S)N2CCN(c3cc(Cl)c(Cl)cc3Cl)CC2)c1	.	.	.	.	?	4.7µM*	?	5µM*	3.2µM*	-22%	22µM*
Cc1cc(C)nc(NC(=S)N2CCN(c3nccc(C(F)(F)F)n3)CC2)c1	.	.	.	.	?	2.1µM*	?	3.2µM*	1.1µM*	?	17µM*
CCCCNC(=O)c1cc2n(n1)CCCN(Cc1ccc(C)cc1)C2=O	-1%	11%	1%	-10%	13%	.	.	.	.	.	.
C/C=C/C=C/C(O)=C1\C(O)=C(C)C(=O)[C@@]2(C)OC(=O)[C@@](C)(NC(=O)/C=C/C(=O)O)[C@@H]12	.	.	-2%[53.3 µM]	.	-20%[29.8 µM]	.	.	.	.	.	.
CO[C@@H]1[C@]2(O)C(=O)N3/C=C\C(C)(C)c4[nH]c5ccccc5c4/C=C\3C(=O)N2[C@]23[C@H](CO)C(C)(C)N2c2ccccc2[C@]13O	.	.	-1%[53.3 µM]	.	11%[29.8 µM]	.	.	.	.	.	.
Cc1cc(C)nc(NC(=S)N2CCN(c3ccc([N+](=O)[O-])cc3Cl)CC2)c1	.	.	.	.	28µM*	1.5µM*	-17%	2µM*	0.81µM*	19µM*	0.68µM*	Sfp gel=1.5µM*;hGST ctr=0%
